# About 7,900 targets were measured; listed, in parts, are those with a hit and a random draw of the rest. About 0.6% of all pairs of compound and target were hits. Values without a mark were called inactive.
# Compound: C1=CC=C(C=C1)[C@H](COC2=CC3=C(C=C2)NC(=O)N3)NC(=O)C4=CC=CN(C4=O)CC5=CC(=C(C=C5)F)F
# Assay: log2 fold change, soluble protein after heating vs DMSO (PISA); higher = thermal stabilisation; K562 cells, 10 uM, 30 min; active = over 0.2 and 3.5 SD of the protein, either way, in both replicates (recomputed)
# Outline: (§1)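 K562 cells at 2×10^6 cells/mL were treated with 10 μM compound for 30 min. Aliquots were heated for 3 min across 48°C-58°C, pooled, and extracted in PBS with 0.5% NP-40 at 4°C; soluble protein was the supernatant after 21,000xg for 90 min. Soluble protein was quantified by TMTpro 16plex LC-MS/MS with channel sums equalised, and reported as log2 fold change in thermal stability against DMSO controls, with values from duplicates.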
# UniProt Q99747, sequence (Q99747 whole entry, looked up): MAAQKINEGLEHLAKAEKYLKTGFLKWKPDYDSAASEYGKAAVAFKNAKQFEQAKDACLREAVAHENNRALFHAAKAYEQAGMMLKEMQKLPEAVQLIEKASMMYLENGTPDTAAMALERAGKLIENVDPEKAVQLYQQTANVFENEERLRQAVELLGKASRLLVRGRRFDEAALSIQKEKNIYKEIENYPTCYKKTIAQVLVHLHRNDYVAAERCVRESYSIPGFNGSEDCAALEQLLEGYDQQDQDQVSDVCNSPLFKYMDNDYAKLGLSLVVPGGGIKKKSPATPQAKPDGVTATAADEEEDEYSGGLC
# UniProt P04181, sequence (P04181 whole entry, looked up): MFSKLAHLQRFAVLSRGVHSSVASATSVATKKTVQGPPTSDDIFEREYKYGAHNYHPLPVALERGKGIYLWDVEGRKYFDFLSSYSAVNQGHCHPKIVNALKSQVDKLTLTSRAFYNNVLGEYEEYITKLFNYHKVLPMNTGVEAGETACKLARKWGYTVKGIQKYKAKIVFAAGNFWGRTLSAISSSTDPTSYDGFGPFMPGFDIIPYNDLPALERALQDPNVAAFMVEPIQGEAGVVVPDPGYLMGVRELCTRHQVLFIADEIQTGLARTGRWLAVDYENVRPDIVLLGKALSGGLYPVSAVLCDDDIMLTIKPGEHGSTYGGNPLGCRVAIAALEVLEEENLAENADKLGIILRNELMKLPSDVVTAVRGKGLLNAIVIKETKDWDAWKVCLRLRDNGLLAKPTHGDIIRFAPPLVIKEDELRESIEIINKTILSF
# UniProt O15118, sequence (O15118 whole entry, looked up): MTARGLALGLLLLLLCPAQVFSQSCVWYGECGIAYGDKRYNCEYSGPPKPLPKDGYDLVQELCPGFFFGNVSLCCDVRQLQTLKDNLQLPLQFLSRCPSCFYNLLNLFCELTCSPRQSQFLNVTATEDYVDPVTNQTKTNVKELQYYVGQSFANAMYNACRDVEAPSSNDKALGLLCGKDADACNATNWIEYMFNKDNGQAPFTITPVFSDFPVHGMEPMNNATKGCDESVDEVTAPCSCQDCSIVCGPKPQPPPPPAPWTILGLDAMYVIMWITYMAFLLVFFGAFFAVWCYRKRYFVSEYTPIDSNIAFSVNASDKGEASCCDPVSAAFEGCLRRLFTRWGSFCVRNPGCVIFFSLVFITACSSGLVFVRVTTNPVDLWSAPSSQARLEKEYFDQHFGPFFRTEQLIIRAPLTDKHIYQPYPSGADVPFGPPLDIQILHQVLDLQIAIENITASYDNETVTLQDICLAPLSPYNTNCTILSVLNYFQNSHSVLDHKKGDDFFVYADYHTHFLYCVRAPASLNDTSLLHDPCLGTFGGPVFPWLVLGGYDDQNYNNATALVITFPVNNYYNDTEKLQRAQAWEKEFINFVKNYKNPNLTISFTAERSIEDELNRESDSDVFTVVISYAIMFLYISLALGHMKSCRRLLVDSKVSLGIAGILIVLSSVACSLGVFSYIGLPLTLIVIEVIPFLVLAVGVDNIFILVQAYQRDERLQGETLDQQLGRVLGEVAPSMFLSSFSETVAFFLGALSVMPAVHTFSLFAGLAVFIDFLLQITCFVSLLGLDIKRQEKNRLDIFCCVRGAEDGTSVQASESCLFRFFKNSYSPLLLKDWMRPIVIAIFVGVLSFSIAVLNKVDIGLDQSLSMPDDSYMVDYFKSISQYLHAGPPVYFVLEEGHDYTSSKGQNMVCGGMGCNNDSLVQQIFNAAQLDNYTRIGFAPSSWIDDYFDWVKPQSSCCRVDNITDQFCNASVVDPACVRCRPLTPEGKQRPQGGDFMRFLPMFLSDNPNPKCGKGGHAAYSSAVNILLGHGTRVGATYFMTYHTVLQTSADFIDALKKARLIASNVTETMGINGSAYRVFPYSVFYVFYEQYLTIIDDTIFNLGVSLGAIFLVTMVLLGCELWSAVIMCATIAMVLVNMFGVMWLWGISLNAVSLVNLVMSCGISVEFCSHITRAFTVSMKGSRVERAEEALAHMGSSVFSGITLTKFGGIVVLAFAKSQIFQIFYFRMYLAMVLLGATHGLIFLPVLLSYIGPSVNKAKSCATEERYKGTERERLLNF
# UniProt Q4G0T1, sequence (Q4G0T1 whole entry, looked up): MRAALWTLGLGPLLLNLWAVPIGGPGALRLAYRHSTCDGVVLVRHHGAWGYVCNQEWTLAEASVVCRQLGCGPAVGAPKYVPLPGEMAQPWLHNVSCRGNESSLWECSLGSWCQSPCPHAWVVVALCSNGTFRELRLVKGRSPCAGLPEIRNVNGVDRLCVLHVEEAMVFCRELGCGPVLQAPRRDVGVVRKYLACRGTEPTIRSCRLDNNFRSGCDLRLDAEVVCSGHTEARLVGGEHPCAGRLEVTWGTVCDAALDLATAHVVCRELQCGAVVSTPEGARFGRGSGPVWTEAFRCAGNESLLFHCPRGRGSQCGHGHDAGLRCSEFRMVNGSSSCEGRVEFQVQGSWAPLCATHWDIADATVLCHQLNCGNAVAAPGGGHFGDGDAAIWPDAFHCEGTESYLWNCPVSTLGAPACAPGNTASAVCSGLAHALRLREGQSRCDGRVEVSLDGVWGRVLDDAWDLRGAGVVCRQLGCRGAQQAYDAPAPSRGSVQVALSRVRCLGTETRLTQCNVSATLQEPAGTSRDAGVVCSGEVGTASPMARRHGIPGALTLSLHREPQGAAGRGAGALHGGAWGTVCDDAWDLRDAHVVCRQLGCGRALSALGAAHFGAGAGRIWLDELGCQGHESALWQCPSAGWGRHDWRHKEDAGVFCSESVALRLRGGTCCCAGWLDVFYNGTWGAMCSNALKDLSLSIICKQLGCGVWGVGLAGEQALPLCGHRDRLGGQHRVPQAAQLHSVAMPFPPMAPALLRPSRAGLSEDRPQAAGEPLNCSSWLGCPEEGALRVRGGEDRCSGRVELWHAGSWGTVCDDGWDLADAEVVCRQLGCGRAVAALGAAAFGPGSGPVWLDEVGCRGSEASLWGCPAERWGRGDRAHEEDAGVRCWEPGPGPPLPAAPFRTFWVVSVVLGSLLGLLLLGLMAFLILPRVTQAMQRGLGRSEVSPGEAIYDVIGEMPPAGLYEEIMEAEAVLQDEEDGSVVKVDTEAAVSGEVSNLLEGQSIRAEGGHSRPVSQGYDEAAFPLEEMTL
# UniProt Q8TEM1, sequence (Q8TEM1 whole entry, looked up): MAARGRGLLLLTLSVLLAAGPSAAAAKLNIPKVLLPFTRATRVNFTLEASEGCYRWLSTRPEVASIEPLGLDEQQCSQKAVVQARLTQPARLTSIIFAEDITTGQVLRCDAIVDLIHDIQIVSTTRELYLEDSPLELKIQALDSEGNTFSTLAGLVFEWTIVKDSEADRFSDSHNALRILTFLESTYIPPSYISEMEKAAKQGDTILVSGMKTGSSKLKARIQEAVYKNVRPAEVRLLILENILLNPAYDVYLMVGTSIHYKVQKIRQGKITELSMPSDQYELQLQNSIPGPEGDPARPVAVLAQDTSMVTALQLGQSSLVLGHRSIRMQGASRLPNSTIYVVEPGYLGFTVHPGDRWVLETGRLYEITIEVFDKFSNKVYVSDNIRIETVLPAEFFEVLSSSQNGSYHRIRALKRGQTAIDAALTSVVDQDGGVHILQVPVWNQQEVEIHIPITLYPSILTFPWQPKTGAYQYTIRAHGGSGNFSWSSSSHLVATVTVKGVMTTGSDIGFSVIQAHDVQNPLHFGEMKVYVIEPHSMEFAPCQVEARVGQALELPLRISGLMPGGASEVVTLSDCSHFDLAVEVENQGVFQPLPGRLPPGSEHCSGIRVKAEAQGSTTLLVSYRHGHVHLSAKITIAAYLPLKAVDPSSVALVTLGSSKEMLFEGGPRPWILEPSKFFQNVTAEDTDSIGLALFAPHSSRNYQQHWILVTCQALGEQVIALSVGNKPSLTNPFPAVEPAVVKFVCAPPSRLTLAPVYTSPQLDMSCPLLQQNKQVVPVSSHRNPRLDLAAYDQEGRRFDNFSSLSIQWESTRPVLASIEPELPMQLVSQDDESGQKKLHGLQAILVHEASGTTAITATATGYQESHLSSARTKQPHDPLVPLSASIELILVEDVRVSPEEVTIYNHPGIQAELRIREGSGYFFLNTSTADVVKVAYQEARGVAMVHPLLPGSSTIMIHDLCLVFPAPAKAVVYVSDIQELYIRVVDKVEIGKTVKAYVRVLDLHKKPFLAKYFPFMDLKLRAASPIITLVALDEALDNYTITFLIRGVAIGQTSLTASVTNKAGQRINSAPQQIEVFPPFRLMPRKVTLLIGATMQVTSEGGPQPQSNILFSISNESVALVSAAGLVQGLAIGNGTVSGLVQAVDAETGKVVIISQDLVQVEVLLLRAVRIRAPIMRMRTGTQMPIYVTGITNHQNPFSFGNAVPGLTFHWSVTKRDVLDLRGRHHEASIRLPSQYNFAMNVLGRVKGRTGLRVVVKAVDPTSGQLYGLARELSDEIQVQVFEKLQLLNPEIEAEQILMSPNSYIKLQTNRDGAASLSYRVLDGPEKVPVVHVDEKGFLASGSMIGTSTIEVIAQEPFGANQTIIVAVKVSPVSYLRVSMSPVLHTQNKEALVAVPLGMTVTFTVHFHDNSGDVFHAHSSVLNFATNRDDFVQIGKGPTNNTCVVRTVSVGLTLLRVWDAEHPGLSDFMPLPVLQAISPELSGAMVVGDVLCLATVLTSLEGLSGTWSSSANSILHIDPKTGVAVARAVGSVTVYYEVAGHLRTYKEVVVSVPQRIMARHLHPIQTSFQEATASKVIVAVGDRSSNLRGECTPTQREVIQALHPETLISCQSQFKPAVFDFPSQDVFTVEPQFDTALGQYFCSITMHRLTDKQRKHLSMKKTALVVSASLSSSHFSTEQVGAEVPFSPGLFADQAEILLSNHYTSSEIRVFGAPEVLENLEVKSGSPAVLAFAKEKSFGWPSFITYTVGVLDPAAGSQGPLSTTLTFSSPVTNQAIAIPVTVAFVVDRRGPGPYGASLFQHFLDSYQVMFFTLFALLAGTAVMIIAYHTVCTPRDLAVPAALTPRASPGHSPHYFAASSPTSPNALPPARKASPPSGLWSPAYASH
# UniProt O75438, sequence (O75438 whole entry, looked up): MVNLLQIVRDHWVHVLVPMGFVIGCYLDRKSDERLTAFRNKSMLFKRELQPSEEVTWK
row,Target,log2 fold change
1,MTFR1L (UniProt Q9H019),-0.036
2,NELFA (UniProt Q9H3P2),-0.016
3,MRPL50 (UniProt Q8N5N7),0.11
4,NAPG (UniProt Q99747),-0.036
5,NA isoform 3 (UniProt Q4G0T1),0.161
6,OAT (UniProt P04181),-0.019
7,MSH2 (UniProt P43246),-0.041
8,NUP210 (UniProt Q8TEM1),-0.083
9,MMS19 isoform 8 (UniProt Q96T76),-0.034
10,MRPS16 (UniProt Q9Y3D3),-0.006
11,NACC1 (UniProt Q96RE7),-0.029
12,NPC1 (UniProt O15118),-0.034
13,MLST8 (UniProt Q9BVC4),-0.038
14,NOP53 (UniProt Q9NZM5),0.103

# Compound: CC1=C(SC2=C1C(=N[C@H](C3=NN=C(N32)C)CC(=O)N)C4=CC=C(C=C4)Cl)C
# Assay: as above
# Outline: as §1
row,Target,log2 fold change
1,MOV10 (UniProt Q9HCE1),-0.095
2,MSH6 (UniProt P52701),0.08
3,MRPL34 (UniProt Q9BQ48),-0.154
4,NFATC3 (UniProt Q12968),0.081
5,MNAT1 (UniProt P51948),0.088
6,NCL (UniProt P19338),-0.365
7,MYLK (UniProt Q15746),-0.053
8,MYL12B (UniProt O14950),0.054
9,NNT (UniProt Q13423),0.091
10,MRPS21 (UniProt P82921),0.032
11,PACS1 (UniProt Q6VY07),0.042
12,NPM3 (UniProt O75607),-0.08
13,MORF4L2 (UniProt Q15014),0.001
14,NDUFS8 (UniProt O00217),0.1
15,NOLC1 isoform 2 (UniProt Q14978),-0.029
16,MND1 (UniProt Q9BWT6),0.012
17,NDUFB1 (UniProt O75438),-0.059
18,NTMT1 (UniProt Q9BV86),0.034
19,OGFOD2 (UniProt Q6N063),0.097

row,Target,log2 fold change
1,NDUFAF6 (UniProt Q330K2),0.003
2,NECTIN2 (UniProt Q92692),0.031
3,MT-ATP6 (UniProt P00846),-0.065
4,NMRAL1 (UniProt Q9HBL8),-0.017
5,MRPS2 (UniProt Q9Y399),0.147
6,MTFR1L (UniProt Q9H019),-0.009
7,NELFA (UniProt Q9H3P2),0.213
8,MRPL50 (UniProt Q8N5N7),0.01
9,NAPG (UniProt Q99747),0.044
10,NA isoform 3 (UniProt Q4G0T1),-0.017
11,OAT (UniProt P04181),0.083
12,MSH2 (UniProt P43246),0.051
13,NUP210 (UniProt Q8TEM1),0.059
14,MMS19 isoform 8 (UniProt Q96T76),-0.001
15,MRPS16 (UniProt Q9Y3D3),-0.033
16,NACC1 (UniProt Q96RE7),0.039
17,NPC1 (UniProt O15118),-0.038
18,MLST8 (UniProt Q9BVC4),0.062
19,NOP53 (UniProt Q9NZM5),-0.332

# Compound: CC1=C2C(=CC=C1)N=C(N(C2=O)C3=CC=CC=C3C)CN4C=NC5=C(N=CN=C54)N
# Assay: as above
# Outline: as §1
row,Target,log2 fold change
1,MOV10 (UniProt Q9HCE1),-0.095
2,MSH6 (UniProt P52701),0.127
3,MRPL34 (UniProt Q9BQ48),-0.073
4,NFATC3 (UniProt Q12968),0.12
5,MNAT1 (UniProt P51948),0.005
6,NCL (UniProt P19338),-0.299
7,MYLK (UniProt Q15746),0.096
8,MYL12B (UniProt O14950),0.009
9,NNT (UniProt Q13423),0.044
10,MRPS21 (UniProt P82921),0.013
11,PACS1 (UniProt Q6VY07),0.033
12,NPM3 (UniProt O75607),-0.087
13,MORF4L2 (UniProt Q15014),-0.002
14,NDUFS8 (UniProt O00217),0.082
15,NOLC1 isoform 2 (UniProt Q14978),0.002
16,MND1 (UniProt Q9BWT6),0.081
17,NDUFB1 (UniProt O75438),-0.056
18,NTMT1 (UniProt Q9BV86),0.079
19,OGFOD2 (UniProt Q6N063),0.024

row,Target,log2 fold change
1,NDUFAF6 (UniProt Q330K2),-0.006
2,NECTIN2 (UniProt Q92692),-0.019
3,MT-ATP6 (UniProt P00846),0.076
4,NMRAL1 (UniProt Q9HBL8),0.025
5,MRPS2 (UniProt Q9Y399),-0.042
6,MTFR1L (UniProt Q9H019),0.066
7,NELFA (UniProt Q9H3P2),0.056
8,MRPL50 (UniProt Q8N5N7),-0.079
9,NAPG (UniProt Q99747),0.073
10,NA isoform 3 (UniProt Q4G0T1),0.026
11,OAT (UniProt P04181),0.05
12,MSH2 (UniProt P43246),0.105
13,NUP210 (UniProt Q8TEM1),0.037
14,MMS19 isoform 8 (UniProt Q96T76),0.133
15,MRPS16 (UniProt Q9Y3D3),-0.009
16,NACC1 (UniProt Q96RE7),0.092
17,NPC1 (UniProt O15118),-0.017
18,MLST8 (UniProt Q9BVC4),0.082
19,NOP53 (UniProt Q9NZM5),-0.415
